# CHOP inhibitor: inhibitors of CHOP induction in ER stress response; inhibition, % at 10 µM; 220,000 tested, 3.8% active; CHO-K1 CHOP-promoter luciferase, tunicamycin-induced, 15-18 h;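 active = compounds that reduced the stress-induced luciferase reporter signal by more than about 70% of percent inhibition, limit read from the data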;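 note: 0% = tunicamycin plus vehicle and 100% = wells without tunicamycin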
# WT yeast gro inh: growth inhibition of WT yeast, mitochondrial fusion screen | 190,000 tested, 2.1% active | AID 1362 | mitochondrial fusion phenotypic screen, WT strain | inhibition, % at 10 µM; in the data active = inhibition above about 58%; tested in S. cerevisiae
# Lmaj promast: inhibitors of Leishmania major promastigote growth; Leishmania major promastigotes, resazurin fluorescence viability; inhibition, % at 10 µM; 200,000 tested, 9% active; AID 1063; in the data active = inhibition above about 50%;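 note: promastigotes grown with compound for 44 hours at 28 °C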
# Arbovirus anti: arbovirus infection inhibition. arbovirus infection cell-based antiviral screen. inhibition, % at 10 µM. 200,000 tested, 0.37% active. AID 1251; in the data active = inhibition above about 30%
# Active calls of the source: *; / = no result given. This is a sample that favours compounds with a hit; in the whole collection about 12% have one here.
SMILES,CHOP inhibitor,WT yeast gro inh,Lmaj promast,Arbovirus anti
COc1cccc(-c2ccc(C#N)c(OC(=O)c3ccc(Cl)cc3)n2)c1,80*,-6,-6,2
Fc1ccccc1COc1ccc2ccccc2c1CNc1nn[nH]n1,30,-8,-9,31*
CCCCCCn1c2c(c(=N)c3c1CCC3)CCC2,/,37,100*,-18
Cc1cc(C)nc(SCc2ccc(C(=O)N/N=C/c3cccc(O)c3O)cc2)n1,-5,-23,98*,-22
COc1cccc(S(=O)(=O)Nc2ccc(C(=O)Nc3ccncc3)cc2)c1,26,15,7,-5
CC(Cc1cccs1)NC(=S)Nc1ccc(Cl)c(Cl)c1 (configuration not stated),27,57,71*,-3
O=C(OCCOc1ccccc1)c1n[nH]c2ccccc12,1,/,/,/
CCCn1c(C2CC(=O)N(c3ccc(C)cc3)C2)nc2ccccc21 (configuration not stated),-12,3,3,12
CCOC(=O)c1c(-c2ccc(C)o2)csc1NC(=S)NC(=O)N(C)C,-9,-3,2,-23
c1ccc(COc2cccc(CNCc3cccnc3)c2)cc1,13,2,98*,-2
CN1C/C(=C\c2ccc(N3CCOCC3)cc2)C(=O)/C(=C/c2ccc(N3CCOCC3)cc2)C1,-34,-13,100*,-3
CN(CC(=O)Nc1ccccc1Cl)CC(=O)Nc1ccccc1[N+](=O)[O-],-9,-5,22,16
Cc1ccc(CCNc2ccccc2C)cn1,33,3,4,-7
O=c1c[n+]([O-])c2ccccc2n1OCc1c(F)cccc1F,88*,-3,0,-5
CC1CCCN(C(=O)Cc2cn(Cc3cccc(Cl)c3)c3ccccc23)C1 (configuration not stated),76*,73*,97*,-38
C=CCn1c(SCC(=O)N2CC(=O)Nc3ccccc32)nc2scc(-c3cccs3)c2c1=O,17,-26,65*,-23
COc1cc(CNCc2cccnc2)ccc1OCc1ccccc1,-12,11,96*,7
Cc1ccc(S(=O)(=O)/C(C#N)=C/c2c(N3CC(C)OC(C)C3)nc3c(C)cccn3c2=O)cc1 (configuration not stated),5,27,97*,2
Cc1c(C(=O)N/N=C/C(C)C)[nH]c2ccc([N+](=O)[O-])cc12,-9,18,51*,1
CCOC(=O)c1ccc(NC(=O)Cn2nnc(-c3ccc(F)cc3)n2)cc1,81*,25,-6,1
COc1ccc(Cl)cc1Nc1nc(-c2sc(NC(=O)c3ccco3)nc2C)cs1,39,32,44,-21
COc1ccc(-n2cnc3cc(NS(=O)(=O)c4ccc(C)cc4)ccc32)cc1,7,28,35,-15
Cc1ccsc1CN1CCC(C(=O)NCc2ccccc2Cl)CC1,-22,-3,92*,2
C=CCNC(=O)CC(=O)N/N=C/c1cccc(C)c1,12,2,-4,8
Cc1onc(-c2c(F)cccc2Cl)c1C(=O)NCCO,-4,-26,-2,2
SMILES,CHOP inhibitor,WT yeast gro inh,Lmaj promast,Arbovirus anti
Cc1cccc2sc(NNC(=O)c3ccc(S(=O)(=O)N4CCCC(C)C4)cc3)nc12 (configuration not stated),17,-1,96*,-33
COc1ccc(Sc2nnc(Cc3ccccc3)c3ccccc23)cc1,35,7,85*,-5
CC(Oc1ncnc2ccccc12)C(=O)Nc1cccc(S(=O)(=O)N2CCOCC2)c1 (configuration not stated),-4,14,78*,2
CC(=O)c1ccc(OCC(O)CN2CCN(c3ccccn3)CC2)cc1 (configuration not stated),6,15,5,2
C/C(=N\Nc1cc(C)nc(-c2ccccc2)n1)c1cccc([N+](=O)[O-])c1,51,23,4,-8
C=CCN=C1NN=C(c2ccc3c(c2)OCCO3)CS1,71*,8,-3,-4
Cc1ccc(NC(=O)CCNC(=O)c2ccco2)cc1F,3,-7,4,8
O=C(/C=C/c1ccc(Cl)cc1)N(c1ccccn1)C1CCCCC1,70*,36,83*,-5
NC(=O)NC(=O)COC(=O)CC12CC3CC(CC(C3)C1)C2,11,-16,-7,4
Cc1cccc(Cl)c1OCCCCn1ccnc1,-12,25,98*,3
COc1ccc(OCCC(=O)NCc2ccccc2)cc1,9,1,-4,2
COc1cc(-c2nc(-c3ccc(NC(=O)c4ccc(Br)o4)cc3)no2)cc(OC)c1OC,-2,6,-4,-38
CNC(=O)NC(=O)COC(=O)c1ccccc1OCc1ccccc1,11,-13,-3,11
CC(C)CN1CCC(C(=O)N2CCN(c3ccccc3F)CC2)CC1,16,-6,82*,-3
COc1ccc2nc(N=NC3=C(O)CC(C)(C)CC3=O)sc2c1,57,38,-6,-30
CC(=O)c1cccc(NC(=O)c2onc(C)c2Cl)c1,10,-6,3,2
CC(=O)c1cccc(NC(=S)NC(=O)c2ccc(Cl)cc2)c1,-54,0,-6,-10
O=C(Cc1ccc(Cl)cc1Cl)Nc1cccc(S(=O)(=O)Nc2ccccc2F)c1,87*,22,75*,21
NS(=O)(=O)c1ccc(NC(=O)COC(=O)COc2ccc(Br)cc2)cc1,4,/,/,/
CC(=O)N1CCN(CC(=O)Nc2cccc(S(=O)(=O)N3CCCCCC3)c2)CC1,12,-18,-9,-2
O=C(CCN1CCN(C/C=C/c2ccccc2)CC1)Nc1ccccc1F,-5,13,97*,4
Cc1ccc(S(=O)(=O)N(CC(=O)N2CCCCCC2)c2ccccc2)cc1,34,15,75*,6
O=C(O)CC/C(=C\c1ccc(Cl)c([N+](=O)[O-])c1)c1nc2ccccc2s1,9,-35,-5,26
CCN(CC)S(=O)(=O)c1cc([N+](=O)[O-])ccc1NNC(=O)Nc1ccc(Cl)c(Cl)c1,59,10,100*,-9
CCOC(=O)c1cc(-c2ccccc2)sc1NC(=O)CN1C(=O)NC(CC)(c2ccccc2)C1=O (configuration not stated),55,-3,51*,-9
SMILES,CHOP inhibitor,WT yeast gro inh,Lmaj promast,Arbovirus anti
CC(=O)Nc1ccc(CN2CCN(c3cccc(C(F)(F)F)c3)CC2)cc1,23,17,91*,-18
CCCCN(C)S(=O)(=O)c1ccc(C(=O)Nc2nnc(-c3cccs3)o2)cc1,/,19,99*,-18
O=C(NCc1csc(-c2cccs2)n1)C1CCCCC1,-16,/,/,/
CCCOc1cccc(C(=O)NC(=S)Nc2cccc(NC(=O)c3ccccc3Cl)c2)c1,27,6,97*,-6
Cc1ccc(NS(=O)(=O)c2cccc(C(=O)O)c2)cc1S(=O)(=O)N1CCOCC1,6,-11,57*,5
N=c1c(C(=O)NCc2ccc(F)cc2)cc2c(=O)n3ccccc3nc2n1Cc1cccnc1,-5,11,71*,-11
CCOc1cc(/C=N/O)ccc1OCc1ccc(F)cc1,38,-9,37,3
CS(=O)(=O)c1nc2ccccc2n1Cc1ccccc1,13,94*,-3,2
